Assay results from PubChem BioAssay (NCI).
About 79,000 compounds went through this panel and 15% of them were active in at least one assay; those are over-represented in the sample as a whole. Calls of active or inactive are those of the source. Cut-off read from the data, not from the text of the source: active = growth inhibition above about 70%; inactive = the rest.

Columns and labels:
[1] = NCI Yeast Anticancer Drug Screen. Data for the rad52 strain (AID 147);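 note: 0% = growth of vehicle-treated control cultures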; settings: S. cerevisiae rad52 mutant growth inhibition, stronger effect = higher value
How it was run: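 Growth of repair-deficient yeast cells was compared between compound-treated and vehicle-treated cultures to give percent inhibition.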

[2] = NCI Yeast Anticancer Drug Screen. Data for the rad50EPP+ strain (AID 151);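 note: 0% = growth of vehicle-treated control cultures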; settings: S. cerevisiae rad50 mutant strain, stronger effect = higher value
How it was run: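 Measured: growth inhibition of rad50EPP+ yeast. Reference: vehicle-treated controls. Screen uses strains with defined genetic alterations in DNA damage repair or cell cycle control.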

[3] = NCI Yeast Anticancer Drug Screen. Data for the mgt1 strain (AID 153); settings: S. cerevisiae mgt1 mutant growth inhibition, stronger effect = higher value
How it was run: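 Compounds were applied to mgt1 mutant yeast, and growth was then compared against vehicle-treated control cultures to give percent inhibition.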

[4] = NCI Yeast Anticancer Drug Screen. Data for the rad50 strain (AID 155);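 note: 0% = growth of vehicle-only cultures of the same strain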; settings: S. cerevisiae rad50 strain growth inhibition, stronger effect = higher value
How it was run: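 Readout: growth inhibition relative to vehicle-treated cultures. Compound exposure was carried out in a genetically defined yeast strain deficient in DNA damage repair.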

[5] = NCI Yeast Anticancer Drug Screen. Data for the mec2-1 strain (AID 157); settings: S. cerevisiae mec2-1 strain, stronger effect = higher value
How it was run: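 Compounds were applied to mec2-1 yeast cells. Their growth was then compared with that of vehicle-treated cultures to give growth inhibition.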

[6] = NCI Yeast Anticancer Drug Screen. Data for the rad14 strain (AID 159);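 note: 0% = growth of vehicle-treated control cultures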; settings: S. cerevisiae rad14 strain growth inhibition, stronger effect = higher value
How it was run: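 Growth inhibition vs vehicle controls; genetically altered yeast strain (DNA damage repair defect) treated with test compounds.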

[7] = NCI Yeast Anticancer Drug Screen. Data for the sgs1 mgt1 strain (AID 161);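 note: 0% = growth of cultures given vehicle only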; settings: S. cerevisiae sgs1 mgt1 strain, stronger effect = higher value
How it was run: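 Percent growth inhibition was derived by comparing compound-exposed mutant yeast with vehicle-exposed cultures. The strain carries alterations in DNA damage repair.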

[8] = NCI Yeast Anticancer Drug Screen. Data for the CLN2oe strain (AID 163);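 note: 0% = growth of vehicle-only control cultures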; settings: S. cerevisiae CLN2oe strain, stronger effect = higher value
How it was run: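 Cells of an engineered yeast line with disturbed cell-cycle regulation are treated with compound. Inhibition of growth is then calculated relative to the vehicle-treated reference.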

[9] = NCI Yeast Anticancer Drug Screen. Data for the cln2 rad14 strain (AID 165);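 note: 0% = growth equal to vehicle treated cultures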; settings: S. cerevisiae cln2 rad14 strain, stronger effect = higher value
How it was run: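 Strain: cln2 rad14 yeast, altered in cell cycle control and DNA damage repair. Read-out: growth inhibition vs vehicle.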

[10] = NCI Yeast Anticancer Drug Screen. Data for the bub3 strain (AID 167); settings: S. cerevisiae bub3 mutant strain, stronger effect = higher value
How it was run: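 Readout: yeast growth inhibition, expressed relative to vehicle-only wells. The test organism is a mutant strain from a panel with lesions in DNA repair or checkpoint genes.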

[11] = NCI Yeast Anticancer Drug Screen. Data for the wt2 strain (AID 169);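 note: 0% = growth of vehicle-treated yeast cultures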; settings: S. cerevisiae wt2 strain growth inhibition, stronger effect = higher value
How it was run: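 Growth of compound-treated yeast is measured and expressed as inhibition relative to vehicle-only controls.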

[12] = NCI Yeast Anticancer Drug Screen. Data for the mlh1 strain (AID 171);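 note: 0% = growth of vehicle-treated control cultures of the same strain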; settings: S. cerevisiae mlh1 strain growth inhibition, stronger effect = higher value
How it was run: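 Test agents were incubated with yeast bearing a defined DNA damage repair or cell cycle control alteration; values are growth inhibition normalised to vehicle-treated cultures.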

[13] = NCI Yeast Anticancer Drug Screen. Data for the sgs1 strain (AID 173);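 note: 0% = growth of vehicle-only control cultures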; settings: S. cerevisiae sgs1 mutant, stronger effect = higher value
How it was run: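 Strain with an altered DNA repair or cell cycle pathway exposed to compound. Growth then measured. Value = inhibition versus vehicle control.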

[14] = NCI Yeast Anticancer Drug Screen. Data for the mlh1 rad18 strain (AID 175); settings: S. cerevisiae mlh1 rad18 strain growth inhibition, stronger effect = higher value
How it was run: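 A repair-deficient yeast strain is exposed to test compound, and growth is scored relative to vehicle-treated controls.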

[15] = NCI Yeast Anticancer Drug Screen. Data for the rad18 strain (AID 177); settings: S. cerevisiae rad18 mutant growth inhibition, stronger effect = higher value
How it was run: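 DNA-repair-defective yeast; compound treatment; growth inhibition scored against vehicle.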

[16] = at 5.0 µM (retest, dose inferred, filed as 0.5)
[17] = at 50.0 µM (retest, dose inferred, filed as 5.0)

Measured: growth inhibition

COc1ccc(/C=C/C(=O)C(C)(C)Br)cc1
inactive: [1]; at 1.2 µM 45% | [3]; at 1.2 µM 0% | [3]; at 3.7 µM 9% | [3]; at 11.0 µM 18% | [3]; at 33.0 µM 27% | [4]; at 1.2 µM 41% | [5]; at 1.2 µM 24% | [5]; [16] 11% | [6]; at 1.2 µM 28% | [6]; at 3.7 µM 69% | [8]; at 1.2 µM 0% | [8]; at 3.7 µM 3% | [8]; at 11.0 µM 20% | [8]; at 33.0 µM 36% | [9]; [16] 52% | [10]; at 1.2 µM -9% | [10]; at 3.7 µM -7% | [10]; [16] 26% | [10]; at 11.0 µM 4% | [10]; at 33.0 µM 25% | [11]; at 1.2 µM 2% | [11]; at 3.7 µM 10% | [11]; at 11.0 µM 26% | [11]; at 33.0 µM 37% | [12]; at 1.2 µM 5% | [12]; at 3.7 µM 19% | [12]; at 11.0 µM 33% | [12]; at 33.0 µM 54% | [13]; at 1.2 µM 69%
active: [1]; at 3.7 µM 89% | [1]; at 11.0 µM 95% | [1]; at 33.0 µM 97% | [1]; at 100.0 µM 98% | [2]; at 1.2 µM 79% | [2]; at 3.7 µM 93% | [2]; at 11.0 µM 96% | [2]; at 33.0 µM 97% | [2]; at 100.0 µM 98% | [3]; at 100.0 µM 71% | [4]; at 3.7 µM 74% | [4]; [16] 75% | [4]; at 11.0 µM 88% | [4]; at 33.0 µM 93% | [4]; [17] 96% | [4]; at 50.0 µM 94.5% | [4]; at 100.0 µM 96% | [5]; at 3.7 µM 71% | [5]; at 11.0 µM 96% | [5]; at 33.0 µM 97% | [5]; [17] 98% | [5]; at 50.0 µM 96.6% | [5]; at 100.0 µM 97% | [6]; at 11.0 µM 93% | [6]; at 33.0 µM 96% | [6]; at 100.0 µM 99% | [7]; [16] 86% | [7]; [17] 97% | [7]; at 50.0 µM 93.7% | [8]; at 100.0 µM 89% | [9]; [17] 92% | [9]; at 50.0 µM 91.5% | [10]; [17] 99% | [10]; at 50.0 µM 73.3% | [10]; at 100.0 µM 82% | [11]; at 100.0 µM 89% | [12]; at 100.0 µM 94% | [13]; at 3.7 µM 87% | [13]; at 11.0 µM 91% | [13]; at 33.0 µM 92% | [13]; at 100.0 µM 95% | [14]; [16] 89% | [14]; [17] 99% | [14]; at 50.0 µM 94.4% | [15]; at 1.2 µM 96% | [15]; at 3.7 µM 97% | [15]; at 11.0 µM 97% | [15]; at 33.0 µM 97% | [15]; at 100.0 µM 98%

c1ccc2c(c1)C(=NCCCN1CCCCCC1)c1cccn1-2
inactive: [1]; at 1.2 µM -3% | [1]; at 3.7 µM -5% | [1]; at 11.0 µM -5% | [1]; at 33.0 µM -6% | [2]; at 1.2 µM -3% | [2]; at 3.7 µM -4% | [2]; at 11.0 µM -4% | [2]; at 33.0 µM 3% | [2]; at 100.0 µM 63% | [3]; at 1.2 µM -4% | [3]; at 3.7 µM -1% | [3]; at 11.0 µM -1% | [3]; at 33.0 µM 3% | [4]; at 1.2 µM -3% | [4]; at 3.7 µM -8% | [4]; [16] -3% | [4]; at 11.0 µM -9% | [4]; at 33.0 µM -6% | [4]; [17] -6% | [5]; at 1.2 µM -3% | [5]; at 3.7 µM 1% | [5]; [16] 0% | [5]; at 11.0 µM 4% | [5]; at 33.0 µM 0% | [5]; [17] -3% | [5]; at 50.0 µM 68.2% | [6]; at 1.2 µM -15% | [6]; at 3.7 µM -3% | [6]; at 11.0 µM -2% | [6]; at 33.0 µM 4% | [7]; [16] 2% | [7]; [17] -7% | [8]; at 1.2 µM -10% | [8]; at 3.7 µM -15% | [8]; at 11.0 µM -23% | [8]; at 33.0 µM -18% | [9]; [16] -7% | [9]; [17] -5% | [9]; at 50.0 µM 61.4% | [10]; at 1.2 µM 0% | [10]; at 3.7 µM -4% | [10]; [16] 6% | [10]; at 11.0 µM 0% | [10]; at 33.0 µM 10% | [10]; [17] -3% | [11]; at 1.2 µM -2% | [11]; at 3.7 µM -4% | [11]; at 11.0 µM -2% | [11]; at 33.0 µM -3% | [12]; at 1.2 µM -2% | [12]; at 3.7 µM -2% | [12]; at 11.0 µM 0% | [12]; at 33.0 µM 4% | [13]; at 1.2 µM -4% | [13]; at 3.7 µM -2% | [13]; at 11.0 µM -1% | [13]; at 33.0 µM 4% | [14]; [16] -2% | [14]; [17] -2% | [15]; at 1.2 µM -1% | [15]; at 3.7 µM 1% | [15]; at 11.0 µM 4% | [15]; at 33.0 µM 1%
active: [1]; at 100.0 µM 97% | [3]; at 100.0 µM 97% | [4]; at 50.0 µM 78.2% | [4]; at 100.0 µM 97% | [5]; at 100.0 µM 98% | [6]; at 100.0 µM 98% | [7]; at 50.0 µM 84.5% | [8]; at 100.0 µM 93% | [10]; at 50.0 µM 94.9% | [10]; at 100.0 µM 97% | [11]; at 100.0 µM 96% | [12]; at 100.0 µM 96% | [13]; at 100.0 µM 96% | [14]; at 50.0 µM 89.8% | [15]; at 100.0 µM 98%

CSC(=S)N/N=C(\C)c1cccc(C)n1
active: [1]; at 100.0 µM 97% | [2]; at 100.0 µM 98% | [3]; at 100.0 µM 98% | [4]; at 33.0 µM 93% | [4]; [17] 99% | [4]; at 50.0 µM 99.4% | [4]; at 100.0 µM 98% | [5]; [17] 99% | [5]; at 50.0 µM 99.4% | [5]; at 100.0 µM 98% | [6]; at 100.0 µM 98% | [7]; [17] 99% | [7]; at 50.0 µM 99.3% | [8]; at 100.0 µM 97% | [9]; [17] 98% | [9]; at 50.0 µM 99.2% | [10]; [17] 99% | [10]; at 50.0 µM 99.2% | [10]; at 100.0 µM 98% | [11]; at 100.0 µM 99%
inactive: [1]; at 1.2 µM -3% | [1]; at 3.7 µM -5% | [1]; at 11.0 µM -8% | [1]; at 33.0 µM 47% | [2]; at 1.2 µM -3% | [2]; at 3.7 µM -3% | [2]; at 11.0 µM -3% | [2]; at 33.0 µM 5% | [3]; at 1.2 µM -7% | [3]; at 3.7 µM -11% | [3]; at 11.0 µM -10% | [3]; at 33.0 µM 39% | [4]; at 1.2 µM -4% | [4]; at 3.7 µM 2% | [4]; [16] -6% | [4]; at 11.0 µM 11% | [5]; at 1.2 µM -6% | [5]; at 3.7 µM -13% | [5]; [16] 28% | [5]; at 11.0 µM -10% | [5]; at 33.0 µM 62% | [6]; at 1.2 µM -8% | [6]; at 3.7 µM 6% | [6]; at 11.0 µM -5% | [6]; at 33.0 µM 44% | [7]; [16] 23% | [8]; at 1.2 µM -24% | [8]; at 3.7 µM -24% | [8]; at 11.0 µM -15% | [8]; at 33.0 µM 21% | [9]; [16] 59% | [10]; at 1.2 µM -14% | [10]; at 3.7 µM -20% | [10]; [16] 19% | [10]; at 11.0 µM 9% | [10]; at 33.0 µM 34% | [11]; at 1.2 µM -6% | [11]; at 3.7 µM -6% | [11]; at 11.0 µM -5% | [11]; at 33.0 µM 63%
